Screening results (PubChem)
Most compounds without a hit are left out; they make up all but 3% or so of the library.
CF NFkB block – blocks PAF-induced NF-kB reporter in cystic fibrosis cells; KKLEB NF-kB-GFP reporter, GFP fluorescence overnight; inhibition, % at 5 µM; 360,000 tested, 0.86% active; AID 588850;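 active = at least 50% inhibition at 5 µM, scaled per plate between neutral and stimulator controls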;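 note: PAF is a Pseudomonas aeruginosa culture filtrate used as stimulus; plate controls were PAF-stimulated DMSO wells for no effect and unstimulated DMSO wells for full effect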
KKLEB tox – CF airway cell cytotoxicity counter-screen; KKLEB CF airway cells viability, ATPlite luminescence, overnight; stronger effect = lower value; cells stimulated with P. aeruginosa culture filtrate; activity change (cytotoxicity), % at 5 µM; 360,000 tested, 0.36% active; AID 602141;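 active = corrected activity change at or below -50% at 5 µM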
Peg3 prom inh – inhibitors of Peg3 promoter; HeLa PEG-Prom luciferase reporter, luminescence, overnight; inhibition, % at 20 µM; AID 588405; 360,000 tested, 1.7% active;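 active = inhibition of at least 50% at 20 µM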
LMP1 NFkB inh – reduces LMP1-driven NF-kappaB luciferase signal. LMP1-induced NF-kappaB luciferase reporter cells, luminescence. AID 504558. inhibition, % at 12.5 µM. 350,000 tested, 0.69% active; in the data active = inhibition above about 41%;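 note: 0% = neutral control wells and 100% = reference inhibitor control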
TRPM1 prom inh – inhibitors of MITF-driven TRPM1 promoter in melanoma cells; inhibition, % at 12.5 µM; SK-MEL-5 TRPM1 promoter luciferase, 24 h; 330,000 tested, 0.83% active;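 active = mean inhibition across replicates of 60% or more, whatever share of single replicates reaches that level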
HIF-2a inh – blocks HIF-2a reporter activity; 786-0 RCC cells HIF-2a reporter, luciferase luminescence, overnight; inhibition, % at 18.8 µM; 360,000 tested, 0.72% active; AID 624352;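 active = inhibition of the luminescence signal of 40% or more relative to plate controls, in a single-dose primary screen at 18.75 µM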
* marks the source's active call; other numbers are inactive results.

Screening COc1cc2cc(-c3ccc(O)cc3O)nc(C)c2cc1OC returned CF NFkB block -139, KKLEB tox -8, Peg3 prom inh -16, LMP1 NFkB inh 2, TRPM1 prom inh -14 and HIF-2a inh -96.
COc1cc(/C=N/NC(=Nc2ccc(C)cc2)c2nc3ccccc3s2)ccc1O was read as CF NFkB block -16, KKLEB tox -12, Peg3 prom inh 72*, LMP1 NFkB inh 18, TRPM1 prom inh 69* and HIF-2a inh 73*.
Screening CCC(=O)/C=C1/Sc2ccccc2N1CC returned CF NFkB block 2, KKLEB tox 13, Peg3 prom inh -7, LMP1 NFkB inh -6, TRPM1 prom inh 12 and HIF-2a inh -7.
For CCc1ccn2cc(-c3cc(-c4ccccc4)no3)nc2c1 the results were CF NFkB block -27, KKLEB tox -52*, Peg3 prom inh 73*, LMP1 NFkB inh 70*, TRPM1 prom inh 78* and HIF-2a inh 64*.
For C[n+]1c(-c2ccccc2)cc2c(=Cc3ccc([N+](=O)[O-])cc3)c3ccccc3n21 the results were CF NFkB block 37, KKLEB tox -11, Peg3 prom inh 31, LMP1 NFkB inh -5, TRPM1 prom inh 49 and HIF-2a inh -21.
For COc1ccc(-c2oc3ncnc(NCCCN(C)C)c3c2-c2ccc(OC)cc2)cc1 the results were CF NFkB block 21, KKLEB tox -20, Peg3 prom inh 104*, LMP1 NFkB inh -9, TRPM1 prom inh 21 and HIF-2a inh 33.
`Cc1cc(C)c2nc(N3CCC(C(=O)NCCCN4CC(C)CC(C)C4)CC3)sc2c1` (stereo not drawn) gave CF NFkB block 17, KKLEB tox -9, Peg3 prom inh 104*, LMP1 NFkB inh -88, TRPM1 prom inh 83* and HIF-2a inh -57.
For CCOC(=O)C1=C(CC)Nc2ccccc2N=C1NC(=O)c1ccc(OC)c(S(=O)(=O)N2CCOCC2)c1 the results were CF NFkB block 12, KKLEB tox -4, Peg3 prom inh -3, LMP1 NFkB inh -1, TRPM1 prom inh 11 and HIF-2a inh 11.
Screening Cc1ccc(SCc2[nH]nc3c2C(c2ccc(C)o2)C(C#N)=C(N)O3)cc1 (stereo not drawn) returned CF NFkB block 0, KKLEB tox -13, Peg3 prom inh 40, LMP1 NFkB inh 66*, TRPM1 prom inh -10 and HIF-2a inh 6.
Screening Cc1ccccc1C(c1ncccc1C)N(C)C(=O)C1CCN(CCOc2ccc(Cl)cc2Cl)CC1 (stereo not drawn) returned CF NFkB block 13, KKLEB tox -11, Peg3 prom inh 100* and HIF-2a inh 7.
Screening COc1ccccc1-c1nnc2sc(-c3ccc(N(C)C)cc3)nn12 returned CF NFkB block 53*, KKLEB tox -3, Peg3 prom inh -51, LMP1 NFkB inh 0, TRPM1 prom inh 45 and HIF-2a inh -15.
`COc1ccccc1NC(=O)Nc1nc(C(N)Cc2ccc(Cl)cc2)cs1` (stereo not drawn) gave CF NFkB block 6, KKLEB tox -7, Peg3 prom inh 106* and HIF-2a inh 11.
For COc1ccc2cc3c(N)nn(C(=O)Cc4ccc(Cl)cc4)c3nc2c1 the results were CF NFkB block 22, KKLEB tox -6, Peg3 prom inh 15, LMP1 NFkB inh -13, TRPM1 prom inh 0 and HIF-2a inh 8.
For Cc1sc2ncnc(Sc3nnnn3-c3ccccc3)c2c1C the results were CF NFkB block 80*, KKLEB tox -54*, Peg3 prom inh 72*, LMP1 NFkB inh 2, TRPM1 prom inh 69* and HIF-2a inh 24.
CSc1cccc(NC(=O)CCCOc2cc(=O)n(C)c3ccccc23)c1 was read as CF NFkB block -112, KKLEB tox -7, Peg3 prom inh 0 and HIF-2a inh -72.
`Cc1c(C(=O)NCc2ccco2)sc(=O)n1Cc1ccc(S(C)(=O)=O)cc1` gave CF NFkB block -49, KKLEB tox 12, Peg3 prom inh 4 and HIF-2a inh 8.
Cc1ccc(NC(=O)CSc2nc3c([nH]c4ccccc43)c(=O)n2C)cc1 was read as CF NFkB block 2, KKLEB tox 6, Peg3 prom inh 54*, LMP1 NFkB inh -40 and HIF-2a inh 10.
`CCCS(=O)(=O)NC(=O)C1(C)CCN(C(=O)Cc2cccc3ccccc23)C1` (stereo not drawn) gave CF NFkB block 12, KKLEB tox -5, Peg3 prom inh 7 and HIF-2a inh 5.
For CC(C)(C)c1ccc(-c2cn(-c3ccc(Br)cc3)c3[n+]2CCCS3)cc1 the results were CF NFkB block 15, KKLEB tox -12, Peg3 prom inh 45, LMP1 NFkB inh 28, TRPM1 prom inh 90* and HIF-2a inh 17.
For O=C(Nc1nc2c(F)cc(F)cc2s1)c1ccccn1 the results were CF NFkB block -28, KKLEB tox -21, Peg3 prom inh 75*, LMP1 NFkB inh 44*, TRPM1 prom inh 65* and HIF-2a inh -144.
`OCC1OC(Nc2ccccc2C=NO)C(O)C1O` (stereo not drawn) gave CF NFkB block -16, KKLEB tox 7, Peg3 prom inh -1, LMP1 NFkB inh -3 and HIF-2a inh 8.
Screening COc1ccccc1NCC(=O)N/N=C/c1c(O)ccc2ccccc12 returned CF NFkB block 9, KKLEB tox -17, Peg3 prom inh 56*, LMP1 NFkB inh -4, TRPM1 prom inh 26 and HIF-2a inh 9.
Screening COc1ccc(OCCN2CCC(C(=O)NC(c3ccc(F)cc3)c3ncccc3C)CC2)cc1 (stereo not drawn) returned CF NFkB block -1, KKLEB tox -2, Peg3 prom inh -10 and HIF-2a inh -5.
For COc1ccc(NC(=O)C2(C)CCN2C)cc1OC (stereo not drawn) the results were CF NFkB block -23, KKLEB tox 9, Peg3 prom inh -3 and HIF-2a inh 8.
`COc1cccc(/C=N/Nc2ncnc(Cl)c2N)c1O` gave CF NFkB block 46, KKLEB tox -33, Peg3 prom inh 85*, LMP1 NFkB inh 65*, TRPM1 prom inh 46 and HIF-2a inh 63*.
O=[N+]([O-])c1ccc(/C=N/NS(=O)(=O)c2ccc(Cl)cc2)o1 was read as CF NFkB block 4, KKLEB tox 9, Peg3 prom inh 17, LMP1 NFkB inh -21, TRPM1 prom inh 12 and HIF-2a inh 7.
Cc1cc(C(=O)CCC(=O)N(C)CC2COc3ccccc3O2)c(C)s1 (stereo not drawn) was read as CF NFkB block -9, KKLEB tox -9, Peg3 prom inh -6, LMP1 NFkB inh 1 and HIF-2a inh -25.
Screening CC1(C)OC2CC3C4CC=C5CC(O)CCC5(C)C4CCC3(C)C2(C(=O)CO)O1 (stereo not drawn) returned CF NFkB block 6, KKLEB tox 8, Peg3 prom inh -35, LMP1 NFkB inh -13, TRPM1 prom inh -10 and HIF-2a inh -8.
Screening O=C(/C=C/c1ccc(Cl)cc1Cl)Nc1cccc(S(=O)(=O)NC2=NCCC2)c1 returned CF NFkB block -3, KKLEB tox -58*, Peg3 prom inh -161, LMP1 NFkB inh -4, TRPM1 prom inh -34 and HIF-2a inh -177.
